Screen size: about 650,000 compounds; about 5,900 (0.91%) were called active. The sample holds actives, similar compounds and a random draw of the others, so the mix is not that of the screen. No stated cut-off is given here; in the data, active means inhibition above about 50%; inactive means the rest.
molecular target: Microphthalmia-associated transcription factor (Homo sapiens) (UniProt O75030); assay: MITF inhibitors, primary screen, biochemical, AlphaScreen, human (AID 1259374); conditions: AlphaScreen MITF homodimerization, bead proximity signal; at 2.6 µM; stronger effect = higher value;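 further: 0% = vehicle wells with protein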
Sequence (O75030 whole entry, looked up): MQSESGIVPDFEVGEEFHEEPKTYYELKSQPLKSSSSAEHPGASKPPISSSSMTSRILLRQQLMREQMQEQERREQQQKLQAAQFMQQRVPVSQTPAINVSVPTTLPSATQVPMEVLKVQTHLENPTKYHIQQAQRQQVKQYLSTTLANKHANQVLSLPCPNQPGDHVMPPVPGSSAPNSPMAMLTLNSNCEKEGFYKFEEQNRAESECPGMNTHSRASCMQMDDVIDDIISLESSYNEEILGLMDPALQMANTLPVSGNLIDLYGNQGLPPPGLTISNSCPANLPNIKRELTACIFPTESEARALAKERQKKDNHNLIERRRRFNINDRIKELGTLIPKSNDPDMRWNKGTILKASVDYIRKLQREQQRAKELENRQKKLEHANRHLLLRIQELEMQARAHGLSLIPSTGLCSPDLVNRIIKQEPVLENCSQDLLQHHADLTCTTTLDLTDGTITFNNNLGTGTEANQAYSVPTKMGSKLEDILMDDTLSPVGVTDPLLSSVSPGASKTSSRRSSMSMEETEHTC

| SMILES | inhibition |
| --- | --- |
| OCCN1CCN(CC(O)COCCOc2ccc(Cl)cc2)CC1 (centres undefined) | -9.2% (inactive) |
| O=C(NN1C(=O)c2ccccc2C1=O)c1cccc(F)c1 | 69.1% (active) |
| Cc1ccccc1S(=O)(=O)Cc1ccc(C(=O)NCCCN2CCCCCC2)o1 | -6.96% (inactive) |
| CCOC(=O)c1c(NC(=O)CSc2nnc(CNC(=O)c3cccc(OC)c3)n2C)sc2c1CCCCC2 | -18.6% (inactive) |
| Cc1ccc(/C=C2\N=C(c3cccc(I)c3)OC2=O)cc1 | 12.7% (inactive) |
| CCCn1c(=O)c(C(=O)NCc2ccc(Cl)cc2)c(O)c2ccccc21 | 13.8% (inactive) |
| CC(Nc1ccc(-c2cccc(C=O)c2)cn1)c1ccc(F)cc1 (centres undefined) | 7.6% (inactive) |
| Cc1ccc(NC(=O)COC(=O)CCC(=O)Nc2sc3c(c2C(N)=O)CCC3)cc1F | 84.3% (active) |
| O=C(CN1CCN(CC(=O)c2ccco2)CC1)Nc1ccc(Cl)c(Cl)c1 | 65.2% (active) |
| C=CCOc1ccc(C2Nc3ccccc3-c3nnc(SC)nc3O2)cc1 (centres undefined) | 3.95% (inactive) |
| CC1=C(C(=O)OCC(C)C)C(c2cccc(OCc3ccccc3)c2)C2=C(CCCC2=O)N1 (centres undefined) | 0.37% (inactive) |
| CCN(CCN(C)C)Cc1c(Cl)cccc1Cl | 56.6% (active) |
| CNC(=O)/C(C#N)=C/c1cn(CC(=O)NCCOC)c2ccccc12 | 5.66% (inactive) |
| CCOc1ccc2[nH]c(=O)c(CN(CCO)C(=O)c3ccco3)cc2c1 | 6.48% (inactive) |
| COc1cc(Nc2ncnc3c2nc(N2CCOCC2)n3C(C)C)cc(OC)c1OC | 54.5% (active) |
| CCOC(=O)CSc1nc2ccc(Cl)cc2n2cnnc12 | -5.55% (inactive) |
| CCN(CC)CCN1COc2c(cc(Cl)c3cccnc23)C1 | 102% (active) |
| COc1cc(OC)c(OC)cc1CN1CCN(Cc2ccc(F)cc2)CC1 | 64% (active) |
| CO[C@@H](C1CCCCC1)[C@@H](C)[C@H](OCc1cccc(Br)c1)[C@@H](C)CO | -6.84% (inactive) |
| CCC(CO)NCC(O)COCc1ccc(Cl)cc1 (centres undefined) | -4.49% (inactive) |

| SMILES | inhibition |
| --- | --- |
| COC(=O)Cn1cc(-c2ccc([N+](=O)[O-])cc2)nc1SCC(=O)NC(C)(C)C | -1.03% (inactive) |
| Cc1sc(NC(=O)c2ccco2)c(C(c2ccccn2)N2CCN(C)CC2)c1C (centres undefined) | 12.4% (inactive) |
| O=c1[nH]cnc2nc(N/N=C/c3ccc(Cl)cc3)[nH]c12 | -5.83% (inactive) |
| O=C(CSc1nnc2ncccn12)N1CCN(c2ccccc2F)CC1 | -5.77% (inactive) |
| Cc1cccc(CN2CCN(C3CCCCC3)CC2)c1 | 33.7% (inactive) |
| COc1ccc2c(c1)CC(C(=O)Nc1ccc(-c3ccncc3)cc1Oc1ccccc1)CO2 (centres undefined) | 12.9% (inactive) |
| COc1cc(CN2CCN(Cc3ccccc3Br)CC2)cc(OC)c1 | 89.3% (active) |
| COc1ccc(-c2csc3nc(C)n(N)c(=O)c23)cc1OC | 14.4% (inactive) |
| COC(=O)CSCC(=O)Nc1cc(C(F)(F)F)ccc1Cl | 3.79% (inactive) |
| Fc1ccc(-c2cccc3ccc(N4CCN(c5ncccn5)CC4)nc23)cc1 | 2.86% (inactive) |
| C=CCN=Cc1c(C)[nH]n(-c2ccc([N+](=O)[O-])cc2)c1=O | 0.33% (inactive) |
| Cc1ccc(NC(=O)CNCCCSc2ccccc2)cc1C | 75.4% (active) |
| COc1ccc(CN2CCC(C(N)=O)CC2)cc1OC | 1.23% (inactive) |
| O=C(c1ccc2c(c1)C(=O)N(Cc1cccnc1)C2=O)c1ccc2c(c1)C(=O)N(Cc1cccnc1)C2=O | 104% (active) |
| CC1CCC(C(C)C)C(OC(=O)COC(=O)c2cnccn2)C1 (centres undefined) | 2.66% (inactive) |
| CCN1CCN(CCCOc2ccc(C(C)=O)cc2OC)CC1 | 77.9% (active) |
| COc1ccccc1NC(=O)Cn1cnc2sc(C(=O)Nc3nc4ccc(Br)cc4s3)c(C)c2c1=O | 17.9% (inactive) |
| COc1cc(CN2CCN(c3ccccc3OC)CC2)cc(OC)c1 | 10.9% (inactive) |
| CCOC(=O)N1CCC(N(CCOC)C(=S)Nc2ccccc2F)CC1 | -9.05% (inactive) |
| Cc1nc(NC(=O)c2ccoc2C)sc1C | 1.06% (inactive) |

| SMILES | inhibition |
| --- | --- |
| CCN(CC)c1ccc(NC(=O)c2ccc(OC)cc2)c(C)c1 | -6.58% (inactive) |
| Cc1ccc2nc(CN3CCN(C=O)CC3)nc(N3CCSCC3)c2c1 | -5.97% (inactive) |
| COCCn1c(=S)[nH]c2cc(C(=O)NCCC3=CCCCC3)ccc2c1=O | 0.32% (inactive) |
| Cc1ccc(OCC(=O)N2CCC(C(=O)O)CC2)cc1C | 6.47% (inactive) |
| O=C1C(=O)N(Cc2cccnc2)C(c2ccncc2)/C1=C(\O)c1ccccc1 (centres undefined) | 11.9% (inactive) |
| COC(=O)c1sc(NC(=O)c2cccc(OC)c2OC)c(C#N)c1C | 15.6% (inactive) |
| COC(=O)CCS(=O)(=O)c1ccc(C(=O)O)cc1N | -6.29% (inactive) |
| c1ccc(CSc2nc(C3CC3)nc3ccccc23)nc1 | -3.42% (inactive) |
| NS(=O)(=O)c1ccc2nc(NC(=O)COc3ccccc3)sc2c1 | 5.22% (inactive) |
| CCOc1ccc(-c2ncnn2-c2sc3c(c2C#N)CCCC3)cc1 | -3.27% (inactive) |
| CC1CCN(S(=O)(=O)c2ccc(F)c(C(=O)Nc3cc(Cl)ccc3Cl)c2)CC1 | -3.2% (inactive) |
| O=c1nc(/C=C/c2cc(Cl)cc(Cl)c2OCc2ccccc2F)cc(C(F)(F)F)[nH]1 | -1.22% (inactive) |
| Fc1ccccc1OCCCCn1cncn1 | 20.2% (inactive) |
| COc1cc(C(=O)/C(=C/c2ccccc2F)c2nc3ccccc3o2)cc(OC)c1OC | 5.52% (inactive) |
| COCCn1nnnc1C(c1ccc2ncccc2c1)N1CCOCC1 (centres undefined) | 12% (inactive) |
| Cc1ccc2c(c1)-c1c(cnn1CC(=O)NCc1ccccn1)CO2 | -4% (inactive) |
| CCN1CCN(CCOc2ccc(-c3ccccc3)cc2)CC1 | 76.4% (active) |
| C[C@@H](c1ccccc1)N1C(=O)[C@H]2[C@H]3[C@H](O)C=CC(=O)[C@@H]3CC[C@H]2C1=O | 17.6% (inactive) |
| CCOc1cccc(C(=O)Nc2ccc3oc(-c4ccc(Cl)c(Cl)c4)nc3c2)c1 | 4.15% (inactive) |
